# Bioassay records: PubChem BioAssay, National Center for Advancing Translational Sciences (NCATS)
# ALOX15B inhib = 15-hLO-2 (ALOX15B) enzyme inhibition; actives 0.56% (n = 110,000); Potency, µM (titrated, usually from 57.1 µM), inactives show at the highest dose activity change, negative = inhibition, hits mostly inhibitors; O15296; purified 15hLO-2, xylenol orange hydroperoxide absorbance; also: potency is read from the fitted curve at half-maximal effect; nearly all actives have a fitted effect of over 60% in size
# Target sequence (O15296 whole entry, looked up): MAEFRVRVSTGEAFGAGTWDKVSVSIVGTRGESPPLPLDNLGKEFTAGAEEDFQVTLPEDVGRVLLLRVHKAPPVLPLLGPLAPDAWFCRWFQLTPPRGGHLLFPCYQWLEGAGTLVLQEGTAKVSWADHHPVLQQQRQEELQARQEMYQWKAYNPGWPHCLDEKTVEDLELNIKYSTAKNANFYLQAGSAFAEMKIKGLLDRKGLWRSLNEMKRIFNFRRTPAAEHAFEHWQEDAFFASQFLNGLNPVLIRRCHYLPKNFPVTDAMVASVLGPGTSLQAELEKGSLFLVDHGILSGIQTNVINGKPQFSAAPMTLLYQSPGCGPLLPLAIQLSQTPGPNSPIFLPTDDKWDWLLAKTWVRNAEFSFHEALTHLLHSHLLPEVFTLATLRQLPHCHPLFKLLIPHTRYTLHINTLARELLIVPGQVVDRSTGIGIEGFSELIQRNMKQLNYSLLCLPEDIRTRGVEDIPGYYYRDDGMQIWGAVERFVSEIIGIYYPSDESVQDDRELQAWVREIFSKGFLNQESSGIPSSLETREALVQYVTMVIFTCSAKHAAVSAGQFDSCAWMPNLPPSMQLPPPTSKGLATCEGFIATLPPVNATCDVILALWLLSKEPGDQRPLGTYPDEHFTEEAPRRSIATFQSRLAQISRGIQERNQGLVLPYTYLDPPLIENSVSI
#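 Screening format was qHTS against 50 nM purified 15hLO-2 in Hepes pH 7.5 with detergent. Activity follows hydroperoxide formation from 45 uM arachidonic acid, measured as 573:405 nm absorbance ratio of the ferric-xylenol orange complex.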
# ALOX12 inhib = blocks human 12-lipoxygenase activity. P18054. purified 12-hLO, xylenol orange hydroperoxide absorbance. Potency, µM (top dose mostly 57.1 µM), for the others: top-dose activity change, negative = inhibition, usual class: inhibitors. actives 0.12% (n = 150,000); also: potency is read from the fitted curve at half-maximal effect; nearly all actives have a fitted effect of over 55% in size
#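 Purified human 12hLO (150 nM final) was preincubated with compounds for 15 min at room temperature in 25 mM Hepes pH 7.0, 0.01% Triton X-100, then reacted with 40 uM arachidonic acid for 30 min. Hydroperoxide was detected with ferrous iron/xylenol orange.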
# IMPase inh = cell-permeable inhibitors of inositol monophosphatase (IMPase); inhibition (IP1 accumulation), % at 46.1 µM; AID 901; 120,000 tested, under 10 active; P97697; CHO-M1 cells, IP1 accumulation, HTRF TR-FRET ratio; active = well fitted curve in the direction sought with a large enough effect in the signal ratio, not every such curve was filed as active; inconclusive = small, poorly fitted or top-dose-only effect, or a change in a side signal; inactive = no such curve, though single readings can be large or run the other way; the % refers to the signal ratio;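 also: cells stimulated with carbachol in lithium chloride buffer; plate controls were DMSO basal wells for no effect and reference inhibitor wells for full effect; higher means more IMPase inhibition seen as more IP1 and lower FRET ratio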
#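 Elevated IP1 in lysates lowers TR-FRET signal (665/620 ratio and 620 channel reported). Cells were CHO-M1, given carbachol (50 uM as added) plus 50mM LiCl, pH 7.4, 30 min, 37C; compounds titrated up to 46 uM; AC50 by Hill equation.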
# PNC inhibitor = blocks assembly of the perinucleolar compartment | PC3M PTB-GFP, PNC prevalence imaging, 16 h; hits give low values | activity change (PNC), negative = inhibition, % at 10 µM | actives 3.1% (n = 140,000);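 active = readout at or below -70, meaning at least 70% loss of cells showing the perinucleolar compartment, a nuclear body marking cancer cells; inconclusive = readout between -30 and a set limit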;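 also: plate controls were DMSO wells for no effect and camptothecin positive control wells for full effect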
#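 Compounds are pinned in duplicate onto adhered PC3M cells stably expressing GFP-tagged PTB and incubated 16 h at 37 C. Cells are then fixed, nuclei stained with Hoechst, and PNC-positive cells counted.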
# * marks the source's active call; other numbers are inactive results; ? = inconclusive; . = no result given; [ ] = remark or other dose. This is a sample that favours compounds with a hit; in the whole collection about 3% have one here. Unless noted, calls follow the shape of the dose curve; as a rule, active = well fitted curve in the direction sought with a large enough effect; inconclusive = small, poorly fitted or top-dose-only effect, or another doubt; inactive = no such curve, though single readings can be large; an effect the other way counts as inactive or inconclusive. Unless noted, % is scaled to controls: 0 for no effect and ±100 for the full control effect.
SMILES,ALOX15B inhib,ALOX12 inhib,IMPase inh,PNC inhibitor
NC(=O)c1cccnc1Oc1cccc(Cl)c1,-5%,-2%,-4,?
COc1ccccc1NC(=S)NC(=O)C(C)(C)C,-24%,13µM*,-4,-26
Nc1nc2ccc(O)cc2s1,.,9%,1,33
Cc1ccc(/C=C/c2nc3ccccc3c(=O)n2CCc2ccccc2)cc1,.,3%,4,-83*
COc1cc(OC)cc(-c2nnc(SCC(=O)N3CCC(C)CC3)o2)c1,.,.,7,.
Cc1ccc(-n2c(N)c(C(=O)N3CCOCC3)sc2=S)cc1,-2%,0%,-4,-126*
COCCNC(=O)c1c[nH]c2cc(OC)c(OC)cc2c1=O,1%,4%,3,?
CC(C)[C@@H](CC(=O)N[C@@H]1CCCC[C@H]1C(=O)N[C@H](CC(=O)N[C@@H](CCC(=O)O)CC(=O)O)Cc1ccccc1)NC(=O)C[C@H](Cc1c[nH]c2ccccc12)NC(=O)[C@@H]1CCCC[C@H]1N,.,0%,.,.
CC1CC1c1ccc(/C=C(\C#N)C(=O)Nc2ccccc2Cl)o1 (configuration not stated),.,-5%,.,18
CCOc1cc(CNc2ccc(N3CCCC3)cc2)cc(Cl)c1OC,.,-9%,.,-113*
COc1ccc(CNC(=O)[C@H](C)[C@H]2C[C@]2(C)[C@H](NC(=O)OCc2ccccc2)c2ccccc2)cc1OC,-6%,-4%,.,.
CCC(=NCCc1c(C)[nH]c2ccc(C)cc12)C1=C(O)CC(c2ccccc2)CC1=O (configuration not stated),.,-7%,.,-116*
O=C(O)C1CCN(S(=O)(=O)c2ccc(Oc3ccccc3)cc2)CC1,-3%,-2%,10,-83*
CN1CCN(Cc2ccc(OCc3ccccc3)cc2)CC1,23%,3%,0,-86*
CC(C)C(=O)NC(=S)Nc1sc2c(c1C(N)=O)CCCC2,.,1%,.,-109*
OC1(c2cccc(C(F)(F)F)c2)CCN(c2ncnc3c2[nH]c2ccc(F)cc23)CC1,2%,18µM*,3,-21
O=c1c2cnn(-c3ccc(F)cc3)c2ncn1Cc1ccccn1,-4%,-2%,-12,-27
CCOC(=O)N1CCN(C(=O)c2cc3c(=O)[nH]c4ccccc4c3s2)CC1,.,-7%,-10,-119*
CCOC(=O)c1ccc(COc2nc3ccccc3nc2-c2ccccc2NC(C)=O)o1,5%[2.29 µM],-3%,8,-115*
Cn1c(=O)n(C)c2cc(S(=O)(=O)NCCO)ccc21,6%,1%,3,19
COc1ccc(C2CC(c3ccc(F)cc3)Nc3nc(N)nn32)cc1 (configuration not stated),.,0%,3,40
CCOc1cc2c(cc1OCC)C(c1ccc(OC)cc1)N(c1ccccc1)C(=O)C2 (configuration not stated),.,1%,4,-15
O=C(COc1ccccc1Cl)Nc1ccc2c(c1)OCCO2,-2%,-6%,5,14
COc1cccc(C(=O)Nc2ccc(NC(C)=O)cn2)c1,.,2%,?,-116*
CCC(C(=O)NC(C)CCc1ccco1)n1nc(C)n2c(cc3occc32)c1=O (configuration not stated),.,-5%,-1,-100*
SMILES,ALOX15B inhib,ALOX12 inhib,IMPase inh,PNC inhibitor
Cc1nnc(N(Cc2ccccc2)C(=O)c2cnccn2)s1,-3%,-2%,1,-88*
C=CCn1c(SCCCc2ccccc2)nc2c1c(=O)[nH]c(=O)n2C,.,-4%,-6,-11
Cc1c(NC(=O)C(C)OC(=O)c2cc(-c3cccc4ccccc34)nc3ccccc23)c(=O)n(-c2ccccc2)n1C (configuration not stated),.,2%,0,-28
O=C(O)C1CCCCN1S(=O)(=O)c1ccccc1 (configuration not stated),4%,0%,-4,-13
CCn1c(-c2csc3ccccc23)n[nH]c1=S,.,0%,-6,?
Cc1ccc(OCc2nnc(NC(=O)c3ccco3)s2)c(C)c1,-5%,-2%,15,-107*
CN(C)CCCCCNCCCNC(=O)/C=N\O,6%,1%,1,?
CC1(C)Cc2cccc(OCC(=O)N3CCN(c4ccccc4)CC3)c2O1,.,2%,9,?
CN(Cc1ccccc1)S(=O)(=O)c1ccc2[nH]cc(C(=O)NCC3CCCO3)c(=O)c2c1 (configuration not stated),17%,-3%,11,6
Clc1cccc(Oc2ncccn2)c1,.,-2%,.,-83*
COc1ccc(NC(=O)CN2CCN(c3ccccc3Cl)CC2)cc1,.,9%,2,-100*
O=C(Nc1ccccc1C(=O)N1CCOCC1)c1cccc(S(=O)(=O)N2CCCC2)c1,2%,6%,-10,-90*
COc1ccc2nc3oc(C(=O)N4CCCCC4)cc3cc2c1,.,4%,-1,-100*
Cc1occc(=O)c1OC(=O)Nc1ccc(Cl)c(Cl)c1,.,-9%,.,-113*
O=C(c1ccco1)N1CCN(CC(O)COc2ccc3oc4ccccc4c3c2)CC1 (configuration not stated),37%,-3%,-8,-93*
Cc1cc(-c2ccccc2)n(-c2cc(N/N=C/c3ccccc3O)ncn2)n1,.,-1%,.,-91*
CCOC(=O)CCCNC(=O)N1CCc2nc(-c3ccccc3)c3c(c2C1)CO[C@@H](C)C3,.,1%[11.4 µM],.,.
Cc1nn(Cc2ccc(Cl)cc2)c(C)c1NC(=O)C(c1ccccc1)c1ccccc1,.,-6%,.,?
CCCN(CCC)CCNC(=O)C1CC(=O)N(c2ccc(OC)cc2)C1c1ccc(OC)cc1 (configuration not stated),15%,3%,5,42
COC(=O)CN(c1c(C)cccc1C)S(C)(=O)=O,-7%,4%,-3,-86*
C[N+](C)(C)[C@@H](C1=CCCC1=O)c1ccccc1,-12%[11.4 µM],2%[11.4 µM],.,.
COc1ccc(CN2CCN(c3ncnc4sc5c(c34)CCCC5)CC2)cc1F,.,.,2,.
CC(C)Sc1nc(N2CCCC2)c2c(c1C#N)CC(C)(C)OC2,6%,0%,-4,48
COc1ccc(S(=O)(=O)N2CCN(c3c(C)cccc3C)CC2)cc1OC,-10%,4%,10,?
CCC(C)(C)n1nnnc1C(c1ccc2ncccc2c1)N1CCCC(C)C1 (configuration not stated),.,-3%,9,161
Cc1ccc2nc(-c3ccccc3O)c(Nc3ccc4c(c3)OCCO4)n2c1,.,0%,.,-113*
CCN(CC)C1=CC2=CC(=C(C#N)C#N)CCC2CC1 (configuration not stated),.,-13%,.,-134*
S=C1NNC2(NN1)C1CC3CC(C1)CC2C3,.,-11%,-4,-100*
